Measurements published in PubChem BioAssay AID493248 (Broad Institute, 2011).
In all, about 2,300 compounds went through this assay and about 1,400 (61%) were called active. Roughly 7% stayed inconclusive and do not appear here. No rule for the calls is given here. So high a share suggests a set chosen from earlier hits. These entries were drawn from the full list. Potency and affinity values are given separately.

target: FAD-linked sulfhydryl oxidase ALR (Homo sapiens) (UniProt P55789); experiment: ALR-catalysed DTT oxidation blockers – biochemical, H2O2 detection, luminescence, cherry-pick, dose response (AID 493248); conditions: purified ALR, H2O2 HRP-luminol luminescence; at 10 µM (top of the series)
Sequence (P55789 whole entry, looked up): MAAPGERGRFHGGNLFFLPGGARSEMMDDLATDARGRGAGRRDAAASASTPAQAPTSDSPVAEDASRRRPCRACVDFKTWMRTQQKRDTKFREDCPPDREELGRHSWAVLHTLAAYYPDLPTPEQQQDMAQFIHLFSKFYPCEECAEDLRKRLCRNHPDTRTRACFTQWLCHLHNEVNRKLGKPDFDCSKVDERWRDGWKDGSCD

SMILES	activity change, negative = inhibition [%]
Cc1ccc2cc3cc(C(=O)NCCCN4CCCC4=O)oc3nc2c1	-55.2
Cc1nc(C)c(-c2csc(Nc3ccc(O)cc3C)n2)s1	-3.91
Cc1nc(C)c(-c2csc(Nc3cccnc3)n2)s1	-15.7
COc1cc(N)c(Cc2nccc3cc(OC)c(OC)cc23)cc1OC	5.91
COc1cc(Sc2ccc(C)cc2)c(OC)cc1N	-74.8
Cc1cccc(/C=N/Nc2nncc3ccccc23)c1	-4.32
CC(/C=N/n1c(-c2ccc(C)cc2)n[nH]c1=S)=C\c1ccco1	-40.8
CN1C(=O)CC(NNC(=O)c2ccc(Cl)cc2)C1=O (stereo unspecified)	-47.1
O=C(N/N=C1/CCSC1)c1cc(Br)ccc1O	-17.6
COc1ccc(NCCc2ccccn2)cc1	86.3
O=c1[nH]nc(CNc2ccc(O)cc2)c2ccccc12	-103
COc1ccc(Nc2ccccc2N)cc1	221
S=c1[nH]cc(-c2ccccc2)n1-c1ccccc1Cl	-24.1
Nc1ccccc1C(=O)NNc1c2ccccc2nc2ccccc12	-69.6
C/C(=N\NC(=O)c1ccccc1O)C1C(=O)c2ccccc2C1=O	-23.9
CC(=O)Nc1ccc(NCN2C(=O)C3C4CCC(C4)C3C2=O)cc1 (stereo unspecified)	-86.6
CCc1cc2c3c(c1)C(C)CC(C)(C)N3C(=O)/C2=C1\SC(=O)NC1=O (stereo unspecified)	-7.31
C/C(=N\Nc1ccccn1)c1cccs1	-11.5
COc1ccc2c(c1)N(C)/C(=C/c1cccc[n+]1C)S2	-53.1
CCC(=O)Nc1cccc(-c2cnc3ccccc3n2)c1	3.89
CN1CCN(c2ccc(NC(=O)c3ccc(Cl)cc3)cn2)CC1	-19.7

SMILES	activity change, negative = inhibition [%]
COc1cc(OC)cc(C(=O)N2CCC(N3CCN(c4ccccc4)CC3)CC2)c1	-61.4
CC(=O)NN1C(=O)/C(=C\c2ccc(O)cc2)SC1=S	-79.9
O=C(C1CC1)N1CCN=C1SCc1ccc(Cl)cc1	-64.3
O=C1c2ccccc2CSc2c(O)cccc21	-28.4
CC(=O)Nc1ccc(S(=O)(=O)NNc2ccc([N+](=O)[O-])cc2)cc1	-103
O=C(C1CC1)N1CCN=C1SCc1ccc(F)cc1	-51.5
CN(C)/C=N/c1sc2c(c1C#N)CCC2	25.9
COC(=O)c1ccc(NC(=O)c2ccc(C)cc2)o1	-4.94
CC(=O)Nc1cccc(N2CCCC2=O)c1	-18.2
CN(C)c1ccc(/C=N/NC(=O)c2cccc(N3CCCC3=O)c2)cc1	-16.6
CCc1c(C)sc(NC(=O)c2cc(C)no2)c1C#N	-63.3
COC(=O)c1ccc2[nH]c3c(c2c1)CC(C)CC3 (stereo unspecified)	-6.7
Cc1nc2ccc(S(=O)(=O)N(C)CC(=O)NCc3ccc(N(C)C)cc3)cc2s1	-41.2
CCN1C(=O)c2ccc(C(=O)Nc3ccc(O)cc3C)cc2C1=O	-50.1
CCn1c(-c2ccc(N)cc2)nc2ccccc21	-17.3
CCN(Cc1nc2ccccc2n1C)c1ccccc1	-11.5
CN(Cc1nc2ccccc2n1C)c1ccccc1	-32.4
CCn1c(CN(C)c2ccccc2)nc2ccccc21	-7.07
O=C(Nc1ccc(O)cc1)c1cc2n(n1)C(C(F)(F)F)CC(c1ccco1)N2 (stereo unspecified)	-82.6
c1ccc2c(-c3csc(-c4ccncc4)n3)c[nH]c2c1	-10.2
CCCCCCC(=O)N/N=C/c1ccco1	-28.6

SMILES	activity change, negative = inhibition [%]
COc1cc(C=NNC(=O)c2ccc(NS(=O)(=O)c3cccs3)cc2)cc(Br)c1O	165
COc1nc(-c2ccccc2Cl)ccc1C#N	-32.6
Cc1ccc2cn[nH]c2c1N	-36.2
O=S(=O)(Nc1ccccc1O)c1ccc(Cl)nc1	-36.8
COc1ccc(N2C(=O)CC(NNc3ncc(Cl)cc3Cl)C2=O)cc1 (stereo unspecified)	-50.3
CC1=NN(C(=O)c2ccc(Br)cc2)C(O)(c2ccccc2)C1 (stereo unspecified)	286
O=C(NCc1ccc2c(c1)OCO2)C1CC(=O)N(c2ccc(O)cc2)C1 (stereo unspecified)	-108
Cc1noc(C)c1S(=O)(=O)N(CC(=O)NCc1ccc2c(c1)OCO2)c1ccc(C(C)C)cc1	1.03
O=c1[nH]n(-c2ccc(Cl)cc2)c2ncccc12	291
O=C(CCCC(=O)c1ccccc1)Nc1ccc(O)cc1	182
S=c1[nH]nc(Cc2noc3ccccc23)n1-c1ccc(Cl)cc1	-49.3
COc1ccc(OC)c(/C(C)=N/Nc2ccc(C(=O)O)cc2)c1	-31.7
COc1ccc(CNc2nc3ccccc3n2CCN2CCCCC2)cc1	35.3
O=C(O)c1ccc(N(c2ccccc2)c2ccccc2)cc1	-77.1
Brc1c(CSc2nnc(-c3ccco3)o2)nc2ccccn12	-95.5
CCN(c1ccc(C)c(C)c1)S(=O)(=O)c1ccc2c(c1)CCN2C(=O)CCC(=O)O	-9.61
CCc1c(C)[nH]n(-c2ccc(Oc3ccccc3)c(S(=O)(=O)O)c2)c1=O	-7.16
Cc1cc(-c2n[nH]c(=S)o2)c(C)n1-c1ccccc1	19.3
COc1ccc(-c2csc(N(CCCN(C)C)C(=O)c3ccc(F)cc3)n2)cc1	-32.9
